Data from PubChem BioAssay.
Calls of active or inactive are those of the source. Cut-off read from the data, not from the text of the source: active = fold change permeability below about 0.7 or above about 1.3; inactive = in between.

Experiment: compounds altering in vitro BBB leakiness – cell-based, FITC-avidin fluorescence, HTS, primary screen (AID 1963498); note: test concentration not given here
Conditions: brain endothelial barrier, actives lie on both sides
In the case of `N=c1nc(N2CCCCC2)cc(N)n1O`, the fold change permeability is reported as 0.9 (inactive). For `CN1C(=O)CC[C@H]1c1cccnc1`, the fold change permeability was 0.9 (inactive). In the case of `CC(C)c1nc(N(C)S(C)(=O)=O)nc(-c2ccc(F)cc2)c1/C=C/[C@@H](O)C[C@@H](O)CC(=O)O`, the fold change permeability is reported as 0.9 (inactive). With `CC#C[C@]1(O)CC[C@H]2[C@@H]3CCC4=CC(=O)CCC4=C3[C@@H](c3ccc(N(C)C)cc3)C[C@@]21C` the fold change permeability was 0.8 (inactive). For `CC(C)NCC(O)c1ccc(NS(C)(=O)=O)cc1` (centres undefined), the fold change permeability was 0.7 (active). With `Cc1ccc(O)c(N=Nc2ccccc2)n1` the fold change permeability was 1.2 (inactive). For `CCCCN(Cc1ccccc1)C(=O)c1ccc(S(=O)(=O)Nc2ccccc2)cc1`, the fold change permeability was 1.8 (active). For `C[C@H](CS)C(=O)N1CCC[C@H]1C(=O)O`, the fold change permeability was 1 (inactive). With `O=C(O)c1ccc(-c2c[nH]c3ncc(-c4ccccc4)cc23)cc1C1CCCC1` the fold change permeability was 1.4 (active). With `O=c1c(O)c(-c2ccc(O)c(O)c2)oc2cc(O)cc(O)c12` the fold change permeability was 0.9 (inactive). With `OCCN1CCN(CCCN2c3ccccc3Sc3ccc(C(F)(F)F)cc32)CC1` the fold change permeability was 1.4 (active). With `C[C@](N)(Cc1ccc(O)c(O)c1)C(=O)O` the fold change permeability was 0.8 (inactive). With `CC(=O)Oc1cc(C(F)(F)F)ccc1C(=O)O` the fold change permeability was 0.8 (inactive). In the case of `NCCCNCCSP(=O)(O)O`, the fold change permeability is reported as 0.9 (inactive). In the case of `CC1(C)SCCN(S(=O)(=O)c2ccc(OCC#CCO)cc2)[C@H]1C(=O)NO`, the fold change permeability is reported as 1.1 (inactive). In the case of `O=C(O)COc1ccc(C(=O)c2cccs2)c(Cl)c1Cl`, the fold change permeability is reported as 1.4 (active). With `O=C1NC(=O)c2c1c(-c1ccccc1)cc1[nH]c3ccc(O)cc3c21` the fold change permeability was 0.7 (active). With `Nc1ccc(-c2ccc3ccccc3n2)cc1` the fold change permeability was 1.1 (inactive). For `CC(N=C(NC#N)Nc1ccncc1)C(C)(C)C` (centres undefined), the fold change permeability was 0.9 (inactive). In the case of `CC(C)(C)c1ccc(CN2CCN(C(c3ccccc3)c3ccc(Cl)cc3)CC2)cc1` (centres undefined), the fold change permeability is reported as 1.6 (active). In the case of `COC(=O)C(C)(N)Cc1ccc(O)cc1` (centres undefined), the fold change permeability is reported as 0.8 (inactive). In the case of `NCC(O)C1CCCCCCC1` (centres undefined), the fold change permeability is reported as 1 (inactive). For `O=c1n(CCCN2CCN(c3cccc(Cl)c3)CC2)nc2ccccn12`, the fold change permeability was 1.1 (inactive). In the case of `CCOC(=O)C1=C[C@@H](OC(CC)CC)[C@H](NC(C)=O)[C@@H](N)C1`, the fold change permeability is reported as 0.8 (inactive). In the case of `OC(CCN1CCCCC1)(c1ccccc1)C1CC2C=CC1C2` (centres undefined), the fold change permeability is reported as 1.1 (inactive). With `C#CCN(C)Cc1ccccc1` the fold change permeability was 0.6 (active). With `CS(=O)(=O)Nc1ccc([N+](=O)[O-])cc1Oc1ccccc1` the fold change permeability was 0.8 (inactive). For `C#CCn1c(=O)c2c(ncn2C)n(C)c1=O`, the fold change permeability was 0.9 (inactive). For `CC(C)COCC(CN(Cc1ccccc1)c1ccccc1)N1CCCC1` (centres undefined), the fold change permeability was 1 (inactive). For `O=c1[nH]cc(F)c(=O)[nH]1`, the fold change permeability was 0.8 (inactive). For `CC(=O)O[C@H]1CC[C@@]2(C)C(=CC[C@@H]3[C@@H]2CC[C@]2(C)C(c4cccnc4)=CC[C@@H]32)C1`, the fold change permeability was 1.8 (active). For `Cc1c(Cl)cccc1Nc1ncccc1C(=O)O`, the fold change permeability was 1.1 (inactive). With `CN(C)CC/C=C1\c2ccccc2COc2ccccc21` the fold change permeability was 1.4 (active). In the case of `Fc1ccc(CN(C2=NCCN2)c2c(Cl)cccc2Cl)cc1`, the fold change permeability is reported as 1.1 (inactive). With `NC1C=CC=C(C(=O)O)C1` (centres undefined) the fold change permeability was 0.9 (inactive). In the case of `N=C(N)c1ccc(N)cc1`, the fold change permeability is reported as 1.1 (inactive). In the case of `CCN(CC)CCCCCCCCOC(=O)c1cc(OC)c(OC)c(OC)c1`, the fold change permeability is reported as 1.1 (inactive). For `CC(C)(C)c1ccc(C(=O)CCCN2CCC(OC(c3ccccc3)c3ccccc3)CC2)cc1`, the fold change permeability was 1.6 (active). For `CC(C)NCC(O)COc1ccc(CCOCC2CC2)cc1` (centres undefined), the fold change permeability was 1.2 (inactive).
